# Assay results published in the supplement of paper PMC9694430.
# Tested on: LOC_OS04G35114-cb001
# Experiment: thermal shift delta Tm vs DMSO control; higher = stronger stabilization (binding)
# Details: 12.5 µM; protein concentration 2 µM
# In short: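 Compounds dissolved in DMSO were added to purified rice kinase domain constructs, which had been expressed in E. coli, for differential scanning fluorimetry. Each well held 19.5 μl of 2 μM kinase in 100 mM potassium phosphate pH 7.5, 150 mM NaCl, 10% glycerol and 5 × SYPRO Orange. Fluorescence was followed from 25°C to 95°C at a rate of 0.05°C/s. Shifts in Boltzmann-fitted melting temperature are triplicate means relative to DMSO-only protein.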
row,SMILES,thermal shift delta Tm [°C]
1,CN1CCN(c2cccc(Nc3nc4c(-c5ccc(S(C)(=O)=O)cc5)cccn4n3)c2)CC1,2.23
2,C[C@@H](NC(=O)c1ncnc(N)c1Cl)c1ncc(C(=O)Nc2cc(C(F)(F)F)c(Cl)cn2)s1,0.39
3,N#CC(=C(/N)Sc1ccccc1N)/C(C#N)=C(\N)Sc1ccccc1N,-0.47
4,Cc1cc(Nc2cc(N3CCN(C)CC3)nc(/C=C/c3ccccc3)n2)n[nH]1,6.22
5,OCCn1cc(-c2ccc3c(c2)CC/C3=N\O)c(-c2ccncc2)n1,0.11
6,COc1cc2c(c(OC)c1OC)-c1c(cc3c(c1OC)OCO3)CC(C)C(C)C2 (centres undefined) [Schisandrin B (Sch B)],0.63
7,COc1cc(N2CCN(C)CC2)ccc1Nc1nccc(-c2cn(C)c3cnccc23)n1,4.35
8,CN(c1ccccc1CNc1nc(Nc2ccc3c(c2)CC(=O)N3)ncc1C(F)(F)F)S(C)(=O)=O,5.87
9,CNC(=O)c1ccc(Nc2ncc(C(F)(F)F)c(NCc3nccnc3N(C)S(C)(=O)=O)n2)cc1,5.66
10,O=C(O)c1ccc2c3c1cccc3c(=O)n1c3ccccc3nc21,2.73
11,Cc1nc(Nc2n[nH]c3c2CN(C(=O)N[C@H](CN(C)C)c2ccccc2)C3(C)C)c2sccc2n1,3.07
12,C[C@H]1[C@H](C)CC[C@]2(C(=O)O)CC[C@]3(C)C(=CC[C@@H]4[C@@]5(C)C[C@@H](O)[C@H](O)[C@@](C)(CO)[C@@H]5CC[C@]43C)[C@H]12 [Asiatic Acid],-0.09
13,COc1ccc(-c2cc3nccn3c(Nc3ncccc3C(N)=O)n2)cc1OC,1.36
14,O=C(NCc1ccccc1)c1csc(Nc2ccncn2)n1 [Thiazovivin],1.56
